Assay outcomes (PubChem BioAssay)
ALR H2O2 inh: blocks human ALR sulfhydryl oxidase activity; purified ALR, DTT oxidation, H2O2 HRP-luminol luminescence; P55789; inhibition, % (test concentration not listed); 3.8% of 290,000 active; AID 485317;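 active = mean replicate inhibition above about 79%, with every replicate also reaching it, limit read from the data; inconclusive = only one of the two criteria met; inactive = mean below limit and not every replicate reaching it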
Target sequence (P55789 whole entry, looked up): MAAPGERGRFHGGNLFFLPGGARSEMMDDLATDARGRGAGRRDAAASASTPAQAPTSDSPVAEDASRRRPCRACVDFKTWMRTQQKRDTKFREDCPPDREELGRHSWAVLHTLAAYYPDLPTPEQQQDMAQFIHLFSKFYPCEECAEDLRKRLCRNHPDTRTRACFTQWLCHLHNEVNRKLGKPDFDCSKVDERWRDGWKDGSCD
GRK2 aptamer HTS: human GRK2 inhibition via aptamer displacement; inhibition of aptamer binding, % at 10 µM; 0.59% of 330,000 active; P25098; bead flow cytometry, FAM-aptamer displacement from GRK2; AID 488847;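 active = inhibition of aptamer binding above 40%, roughly 3 SD of noise, on plates passing a quality check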;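 note: median bead fluorescence of bound FAM aptamer so fluorescent compounds give negative values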
Efflux pump inh: antifungal efflux pump inhibition, Nile Red retention; S. cerevisiae Candida pump triplex; inhibition, % at 10 µM; 0.44% of 330,000 active;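 active = plate passing quality check with inhibition over a set limit, or well fluorescence over plate mean plus 4 SD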;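 note: Nile Red retained in pooled yeast measured as flow cytometry median fluorescence; 0% = buffer negative control and 100% = Enniatin B positive control; higher means more Nile Red kept so more efflux inhibition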
Rce1 inh: blocks yeast Ras-converting enzyme; 0.27% of 290,000 active; AID 2563; calls only; Q03530; yeast membranes, quenched prenylated peptide cleavage fluorescence;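 active = fall in fluorescence gain of 50% or more versus controls, with final raw signal at or below 3038400; inconclusive = same 50% fall but final raw signal above 3038400; inactive = fall in fluorescence gain under 50%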;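 note: plate controls were neutral control wells for no effect and wells lacking membranes for full effect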
Rtt109 HAT inh: inhibitors of Candida albicans Rtt109/Vps75 histone acetyltransferase | Q5AAJ8 | purified Rtt109/Vps75, ThioGlo CoA-SH fluorescence, 4 h | inhibition, % at 34.9 µM | 0.16% of 330,000 active | AID 540336;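 active = inhibition of at least 50% in every replicate; inconclusive = best replicate reaches 50% inhibition but some replicates fall short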
HDAC3 inh: inhibitors of human histone deacetylase 3; recombinant HDAC3, fluorogenic peptide/trypsin coupled, fluorescence; inhibition, % at 8.3 µM; 0.15% of 320,000 active; in the data active = inhibition above about 26%, passing the limit was not always enough; inconclusive = no clear call, values can overlap the other calls
Target sequence (O15379 whole entry, looked up): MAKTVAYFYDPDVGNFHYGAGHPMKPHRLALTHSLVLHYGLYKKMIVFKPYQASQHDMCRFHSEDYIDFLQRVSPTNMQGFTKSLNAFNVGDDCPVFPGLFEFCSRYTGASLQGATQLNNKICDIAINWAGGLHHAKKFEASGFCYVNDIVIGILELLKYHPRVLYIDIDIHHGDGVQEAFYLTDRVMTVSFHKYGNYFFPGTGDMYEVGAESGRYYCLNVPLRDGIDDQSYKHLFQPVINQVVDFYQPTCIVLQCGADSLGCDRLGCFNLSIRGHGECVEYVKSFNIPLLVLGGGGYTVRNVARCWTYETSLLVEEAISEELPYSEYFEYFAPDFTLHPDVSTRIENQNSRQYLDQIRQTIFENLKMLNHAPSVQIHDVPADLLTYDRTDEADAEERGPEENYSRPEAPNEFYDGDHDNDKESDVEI
Yeast cmpd fluor: counter-screen for efflux pump inhibitors: compound fluorescence; S. cerevisiae AD/pABC3, flow cytometry; AID 588517; fluorescence ratio to DMSO, % at 10 µM; shares compounds with Efflux pump inh; 4% of 1,700 active;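 active = fluorescence ratio to DMSO above its plate's cutoff, the plate mean ratio plus 5 SD, cut at about 210% in these data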;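 note: unstained yeast with no Nile Red so the signal is compound autofluorescence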
Mdr1 pump inh: blocks the Candida albicans Mdr1 efflux pump in yeast; shares compounds with Efflux pump inh; S. cerevisiae AD/CaMDR1, Nile Red efflux, flow cytometry; inhibition, % at 10 µM; 1% of 1,700 active; AID 588518; in the data active = inhibition above about 26%;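 note: 0% = DMSO vehicle and 100% = reference inhibitor; higher means more Nile Red retained so more efflux inhibition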
Cdr2 pump inh: Candida Cdr2 efflux pump inhibition. shares compounds with Efflux pump inh. S. cerevisiae AD/CaCDR2, Nile Red retention, flow cytometry. Nile Red retention ratio vs DMSO, % at 10 µM. 4% of 1,700 active. AID 588520; in the data active = Nile Red retention ratio vs DMSO above about 190%;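 note: higher ratio means more blocking of Cdr2 efflux of the dye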
CaCdr1 efflux inh: blocks the Candida albicans Cdr1 efflux pump in yeast | shares compounds with Efflux pump inh | S. cerevisiae AD/CaCDR1, Nile Red efflux, flow cytometry | inhibition, % at 10 µM | 1% of 1,700 active | AID 588522;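 active = inhibition above the screen-wide mean plus twice its standard deviation, cut at about 32% in these data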
Active calls of the source: *; i = inactive; ? = inconclusive; / = not tested or not shown. Shown are actives, neighbours in structure and some others; about 4.5% of the full set was active somewhere.

SMILES	ALR H2O2 inh	GRK2 aptamer HTS	Efflux pump inh	Rce1 inh	Rtt109 HAT inh	HDAC3 inh	Yeast cmpd fluor	Mdr1 pump inh	Cdr2 pump inh	CaCdr1 efflux inh
Cc1ccccc1Cn1nc(C)c(NC(=O)c2nc3n(n2)C(C(F)F)CC(C)N3)c1C (centres undefined)	0.7	1.0	0.1	i	-8.4	-0.9	/	/	/	/
CCN(CC)CCOC(=O)c1ccc(NC(=O)CSc2nnc(-c3cccs3)n2CC)cc1	/	/	/	/	-8.3	/	/	/	/	/
COc1ccc(N=Nc2c(C)n[nH]c2C)cc1	-1.6	4.0	0.0	i	0.4	1.9	/	/	/	/
COc1cccc(-c2sc3ccc(OC)cc3c2-c2ccc(OCCN3CCOCC3)cc2)c1	-7.7	0.0	69.7*	/	2.3	-5.4	90.8	12.8	101.7	67.2*
O=C1C(Cc2ccccc2)Nc2ncnc(N3CCN(c4ccccc4)CC3)c2N1Cc1ccc(Cl)cc1 (centres undefined)	2.9	0.0	103.9*	i	3.3	5.4	104.5	108.6*	100.7	88.6*
Cc1cc2c(SCC(=O)NC3CCCC3)ncnc2s1	-0.5	3.0	0.0	i	-26.3	0.3	/	/	/	/
CC(NCC(=O)NC(=O)NCCC1=CCCCC1)c1ccc(S(N)(=O)=O)cc1 (centres undefined)	/	/	/	/	16.5	/	/	/	/	/
CC(C)CCNC(=O)c1onc(CSc2ccccn2)c1C(=O)NCCC(C)C	47.6	8.0	0.6*	i	5.7	4.7	103.6	0.0	101.7	-0.2
COc1ccc(N(CC(=O)NC2CCCC2)C(=O)Cn2nnc(-c3ccc(OC)c(OC)c3)n2)c(OC)c1	-1.5	0.0	0.2	i	11.0	-2.0	/	/	/	/
COc1nc(N/N=C/c2ccc(-c3ccccc3[N+](=O)[O-])o2)nc(N2CCOCC2)n1	38.2	2.0	16.4*	i	-1.1	6.5	135.2	0.3	91.4	0.6
COc1ccc(C2/C(=C(/O)c3ccc4c(c3)CC(C)O4)C(=O)C(=O)N2CCCn2ccnc2)cc1OC (centres undefined)	/	/	/	/	-0.6	/	/	/	/	/
C=CCn1c(C(C)NC(=O)c2ccccc2C)n[nH]c1=S (centres undefined)	64.3	37.0	0.1	i	-3.1	-0.5	/	/	/	/
Cc1ccc(Nc2ccc(NCc3ccccc3)nn2)cc1C	26.9	0.0	-1.2	i	2.8	0.9	/	/	/	/
COc1cccc(C(C(=O)NC(C)(C)C)N(C(=O)CCC(=O)Nc2cc(C)on2)C2CC2)c1OC (centres undefined)	-5.4	2.0	0.0	i	4.3	1.8	96.6	0.0	100.1	-0.1
CCN(CC)c1ccc(/C=N/OCC(=O)Nc2cccc(C)c2)cc1	39.6	0.0	-0.3	i	-4.1	9.1	/	/	/	/
C=CCN(C(=O)CCC(=O)Nc1cc(C)on1)C(C(=O)NC1CCCC1)c1ccc(OC)cc1OC (centres undefined)	/	1.0	0.2	i	1.1	-2.0	/	/	/	/
CCCCCCCC(=O)Nc1cc(C(=O)NCCC)ccc1N1CCC2(CC1)CC(c1ccccc1)=NO2	-1.6	0.0	0.9*	i	-5.5	-0.8	116.8	-0.1	116.0	0.1
COc1ccc(OC)c(CN2CCN(CC(=O)Nc3ccccc3C(=O)NC3CC3)CC2)c1	-1.2	0.0	0.1	/	0.8	-2.4	/	/	/	/
N#C/C(=C\c1ccc(O)c(O)c1)C(=O)Nc1cccc2ncccc12	99.0*	6.0	0.9	i	-4.6	2.7	107.2	-0.1	113.8	0.0
CCCCc1nnc(NC(=O)CSc2nc(O)c(-c3ccccc3)c(=O)[nH]2)s1	58.6	0.0	0.2	i	-8.7	-4.1	/	/	/	/
Cc1cc2oc(=O)c(CC(=O)NCCCN(C)C)c(C)c2c2occ(C(C)(C)C)c12	3.1	2.0	0.9*	i	/	-23.5	107.8	-0.2	89.3	0.0
CCCCCc1cc(=O)oc2c(C(CCN3CCCC(C)C3)c3ccc(N(C)C)cc3)c(OC)cc(OC)c12 (centres undefined)	-1.2	0.0	1.0*	i	2.0	8.4	100.0	-0.1	151.2	0.1
COCCOC(=O)c1c(C)oc2ccc(NS(=O)(=O)c3ccc(F)cc3)cc12	-3.2	0.0	0.4*	i	5.8	-1.3	93.7	-0.1	88.8	-0.2
COc1ccc(-c2nc3ccccc3c(=O)n2CCOc2ccc(C)cc2C)cc1	2.7	4.0	0.7*	/	-0.2	2.0	103.1	0.1	111.6	0.2
COc1cc(OC)cc(-c2sc3ccc(OC)cc3c2-c2ccc(OCCN3CCOCC3)cc2)c1	/	6.0	159.9*	/	-2.3	/	99.8	94.9*	101.8	128.1*
SMILES	ALR H2O2 inh	GRK2 aptamer HTS	Efflux pump inh	Rce1 inh	Rtt109 HAT inh	HDAC3 inh	Yeast cmpd fluor	Mdr1 pump inh	Cdr2 pump inh	CaCdr1 efflux inh
COC(=O)c1cc(C)ccc1/C=C1/Cc2c(C)cc(C)cc2C1=O	/	/	/	/	2.5	/	/	/	/	/
CC1CCCN(C(=O)N2c3ccccc3Sc3ccccc32)C1 (centres undefined)	63.3	1.0	-0.5	i	-5.0	3.2	/	/	/	/
CSc1nnnn1-c1ccc(C)c(Cl)c1	-4.0	0.0	14.2*	i	-2.9	3.3	100.0	-0.1	108.3	0.0
O=C(NC(=S)Nc1ccccc1N1CCCC1)c1cccc(F)c1	-4.4	39.0	0.1	i	-7.1	-0.7	/	/	/	/
CCC1Sc2ccc(S(=O)(=O)CCC(=O)NCc3ccco3)cc2NC1=O (centres undefined)	16.7	10.0	-0.1	i	-3.3	-5.4	/	/	/	/
CC(=O)N1CCN(C(=O)c2cc(S(=O)(=O)N3CCN(c4ccccc4)CC3)ccc2Cl)CC1	/	/	/	/	3.2	/	/	/	/	/
O=C(COC(=O)Cn1cnc2ccccc2c1=O)NNC(=O)c1ccc(Br)cc1	/	2.0	0.8*	/	-0.6	-5.7	105.0	-0.3	97.2	0.0
C/C(=N\O)c1ccc(Cl)c(Cl)c1	-2.0	0.0	-0.1	i	/	-2.0	/	/	/	/
CNC(=O)c1c(NC(=O)CCS(=O)(=O)c2ccc(F)cc2)sc(C)c1C	/	0.0	-0.1	i	-5.0	/	/	/	/	/
COc1ccc2nc(C)cc(SCC(=O)N/N=C/c3cccc4ccccc34)c2c1	-0.1	0.0	0.3	i	0.5	3.9	/	/	/	/
COc1ccc(S(=O)(=O)N2CCOC2CNC(=O)C(=O)NCc2ccc3c(c2)OCO3)cc1 (centres undefined)	/	1.0	-0.1	i	9.0	1.6	97.8	-0.2	102.2	-0.1
CCN1CCCC1CNS(=O)(=O)c1cc(Br)cc2c1N(C(=O)C1CC1)CC2 (centres undefined)	/	8.0	20.5*	i	-0.8	-1.5	103.4	-0.1	97.2	0.1
